A selection: hits, their analogues and other compounds. The true share with any hit is near 7.7%.
FMDV antiviral: foot and mouth disease virus antiviral activity; FMDV antiviral cell-based qHTS; Potency, µM (series often up to 57.9 µM), for the others: at the highest dose activity change, negative = inhibition, actives largely listed as inhibitors; 410,000 compounds, 1.2% hits; AID 1159524; calls by dose curve; tested in HEK293T cells; note: read-out not given here; potency is the fitted concentration of half-maximal effect; nearly all actives have a fitted effect of over 45% in size
TbPYK inhibitor: inhibitors of Trypanosoma brucei pyruvate kinase; TbPYK enzyme, Kinase-Glo Plus ATP luminescence, 45 min; AID 624173; Q57TT1; Potency, µM (series often up to 76.8 µM), without a hit: at the top dose activity, negative = inhibition, actives largely listed as inhibitors; 410,000 compounds, 0.12% hits; note: potency is the fitted concentration of half-maximal effect; nearly all actives have a fitted effect of over 50% in size
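Glycolytic pyruvate kinase of T. brucei was incubated with substrate, test compound and 130 uM ADP for 45 minutes at room temperature. Luminescent Kinase-Glo Plus signal was measured after 10 minutes.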
HCMV inh: inhibitors of human cytomegalovirus | HFF cells, HCMV-luciferase reporter, 72 h; hits give low values | activity change, negative = inhibition, % at 57.5 µM | 410,000 compounds, 4.5% hits | AID 1259415; in the data active = activity change below about -60%; inconclusive = no clear call, values can overlap the other calls; inactive = above about -39%
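Luciferase read-out from HCMV-luciferase-infected HFFs (MOI 1 PFU/cell) 72 h post infection at 37C; compounds added after 16 h cell attachment; activity normalized between buffer-only basal and Salinomycin (10uM) inhibitor controls.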
Sm TGR inh: blocks Schistosoma mansoni thioredoxin glutathione reductase; Q962Y6; purified TGR, DTNB reduction, TNB absorbance 405 nm; Potency, µM (titrated, usually from 114 µM), inactives show top-dose activity change, negative = inhibition, most hits filed as inhibitors; 360,000 compounds, 3% hits; AID 485364; note: potency is the fitted concentration of half-maximal effect; nearly all actives have a fitted effect of over 60% in size
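First, TGR (20 nM dispensed) and NADPH were mixed with compound. Second, a 15 min room-temperature incubation followed. Third, further NADPH and then DTNB were added to start the reaction. Finally, TNB absorbance was monitored kinetically.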
FBPA Giardia inh: Giardia lamblia aldolase inhibition. 290,000 compounds, 0.71% hits. Potency, µM (titrated, usually from 59.6 µM), for the others: top-dose activity, negative = inhibition, usual class: inhibitors. A8B2U2. AID 2451. purified Giardia FBPA; note: potency is the fitted concentration of half-maximal effect; nearly all actives have a fitted effect of over 55% in size
Target sequence (A8B2U2 whole entry, looked up): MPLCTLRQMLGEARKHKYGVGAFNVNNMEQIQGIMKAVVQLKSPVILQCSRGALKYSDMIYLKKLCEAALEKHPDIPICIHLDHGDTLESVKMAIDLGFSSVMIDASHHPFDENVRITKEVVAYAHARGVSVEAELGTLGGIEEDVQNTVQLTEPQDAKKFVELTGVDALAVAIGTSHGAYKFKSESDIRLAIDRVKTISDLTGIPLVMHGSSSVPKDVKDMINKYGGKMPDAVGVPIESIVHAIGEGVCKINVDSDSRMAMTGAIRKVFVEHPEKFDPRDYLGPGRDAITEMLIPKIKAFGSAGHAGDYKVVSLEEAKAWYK
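Giardia FBPA (40 nM reagent) was preincubated 10 min at RT with compound (up to 57.5 uM final), then substrate plus GAPDH/TPI/NAD/arsenate coupling system with diaphorase/resazurin was added; resorufin fluorescence (525/598 nm) was read after 20 min.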
RE007 growth inh: less growth of the S. pombe RE007 Vpr strain; S. pombe RE007 Vpr strain, BacTiter-Glo ATP luminescence, 24 h; Potency, µM (doses to about 92.2 µM), without a hit: at the top dose activity change, negative = less growth, usual class: inhibitors; 360,000 compounds, 0.21% hits; AID 651644; active = well fitted falling curve with a large enough effect; inconclusive = small, poorly fitted or top-dose-only effect; inactive = no such curve, though single readings can be large or run the other way; note: potency is the fitted concentration of half-maximal effect; nearly all actives have a fitted effect of over 50% in size
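Fission yeast strain RE007, carrying one chromosomally integrated HIV-1 vpr copy, was seeded at OD 0.01 in PMG+AL medium with 23 nL pinned compound. After 24 h at 30 °C and 99% humidity, viability was read by BacTiter-Glo luminescence.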
Starred values were filed as active, the others as inactive; ? = inconclusive; . = not tested or not shown; [ ] = another dose, or the depositor's remark. Unless noted, calls come from the whole dose curve; as a rule, active = well fitted curve in the direction sought with a large enough effect; inconclusive = small, poorly fitted or top-dose-only effect, or another doubt; inactive = no such curve, though single readings can be large; an effect the other way counts as inactive or inconclusive. % is set by controls: 0 for no effect and ±100 for the full control effect.

SMILES | FMDV antiviral | TbPYK inhibitor | HCMV inh | Sm TGR inh | FBPA Giardia inh | RE007 growth inh
CS/C(=C\[N+](=O)[O-])Nc1ccc(Cl)cc1 | -27.7% | 0.6% | -29.8 | 0.1µM* | 8.4% | 10.5%
Cn1cccc1CC(=O)N/N=C/C=C/c1ccco1 | 42.4% | -7.8% | 25.2 | 11.2µM* | ? | -9.3%
O=C(NCc1ccco1)C1CCN(c2nnc(-n3cccc3)s2)CC1 | -2.5% | -5.7% | -66.5* | -2.7% | 7.7% | -4.8%
O=C(NCCCN1CCCC1)c1ccc(Cn2c(=S)[nH]c3ccc(Br)cc3c2=O)cc1 | . | . | -17.5 | 44.7µM* | 5.3% | .
Cc1ccccc1C(O)c1ccncc1 (stereo unspecified) | -8.9% | -3.7% | -12.8 | -7.3% | -1.6% | 0.0%
Cc1ccc(-c2nc(CS(=O)CC(=O)NCc3ccco3)c(C)o2)cc1 (stereo unspecified) | -8.0% | -9.6% | -33.9 | 50.1µM* | 3.2% | -8.5%
O=C1/C(=C/c2ccccc2)CN(C(=O)CCN2CCOCC2)C/C1=C\c1ccccc1 | 8.91µM* | -7.8% | -33.2 | . | . | -5.5%
Cc1ccc(-n2c(Cc3cccn3C)nnc2SCC(N)=O)cc1 | -22.3% | 2.3% | 11.2 | -10.4% | 8.0% | 4.0%
Cc1cc2cc(C(c3nnnn3C3CCCC3)N(Cc3cccnc3)Cc3ccco3)c(=O)[nH]c2cc1C (stereo unspecified) | ? | 2.9% | -66.5* | ? | -6.2% | -18.5%
CCOc1ccc(N2C(=O)CC(Sc3ccccc3C(=O)O)C2=O)c([N+](=O)[O-])c1 (stereo unspecified) | -2.9% | -15.2% | -27.2 | 17.8µM* | 11.5% | ?
COc1cc2c(c(OC)c1OC)-c1c(cc3c(c1O)OCO3)C[C@@H](C)[C@@H](C)C2 | ? | 1.5% | ? | 13.4% | -0.4% | -6.7%
CCCCNS(=O)(=O)c1ccc(NC(=O)C(Sc2ccccc2)c2ccccc2)cc1 (stereo unspecified) | 0.0% | -1.7% | -68.5* | 9.0% | 4.7% | 2.0%
COc1ccc(OC)c(Nc2ncnc3ccc(Br)cc23)c1 | -25.7% | 0.6% | -63.4* | 0.0% | 0.0% | 15.0%
Cc1ccc(NC2=C(NC(=O)c3ccccc3)C(=O)c3ccccc3C2=O)cc1Cl | -26.7% | ? | ? | 1.58µM* | ? | ?
CCOC(=O)C1(CCc2ccccc2)CCN(Cc2c(O)cccc2OC)CC1 | 31.6µM* | 0.2% | -17.8 | 3.6% | -1.2% | 3.9%
Nc1nnc(SCc2ccc(F)cc2)s1 | 26.2% | ? | -14.1 | 7.7% | 2.3% | 7.0%
O=C(O)c1cccc(NC(=S)NC(=O)c2ccc(-c3ccc(Cl)cc3)o2)c1 | 19.1% | -7.9% | 14.9 | 20µM* | -7.1% | -12.8%
CCOc1cc2c(cc1C=O)OC(C)C2 (stereo unspecified) | 2.1% | 0.6% | -0.3 | 8.8% | -2.6% | -5.5%
COC(=O)CCC[C@H](C)[C@@H](NS(=O)(=O)c1ccc(C)cc1)C(C)(C)C | . | . | -39.9 | . | . | .
CC[C@]1(O)C[C@@H]2CN(CCc3c([nH]c4ccccc34)[C@](C(=O)OC)(c3cc4c(cc3OC)N(C=O)[C@H]3[C@@](O)(C(=O)OC)[C@H](C(=O)OC)[C@@]5(CC)C=CCN6CC[C@]43[C@H]65)C2)C1 | 3.8% | . | . | . | 4.0% | .
COc1ccc(Nc2c3c(nc4ccccc24)CCCC3)cc1OC | -24.6% | -0.8% | 8.2 | -15.7% | 3.5% | -16.4%
CC(C)CC(=O)/C(=C\c1ccc(Cl)cc1Cl)n1cncn1 | 7.94µM* | -5.6% | . | 22.4µM* | -0.9% | ?
CCc1cccc(C)c1NC(=S)N(CCOC)C(C)c1ccco1 (stereo unspecified) | 1.4% | 3.1% | -65.8* | 9.7% | -2.1% | 5.3%
COc1cc2cc(C(=O)NCCc3ccccc3)[nH]c2cc1OC | 15.8% | -3.9% | 4.8 | 89.1µM* | -1.4% | 12.3%
CCC(=O)Nc1nc2ccccc2n1Cc1ccc(C)cc1 | 0.0% | -3.3% | ? | 4.8% | 17.5% | 2.2%
SMILES | FMDV antiviral | TbPYK inhibitor | HCMV inh | Sm TGR inh | FBPA Giardia inh | RE007 growth inh
CC(=O)c1c(C)[nH]c(C(=O)Nc2cccc(S(=O)(=O)N(C)C)c2)c1C | 41.8% | 1.0% | 337.7 | -3.5% | -6.1% | -1.7%
Cc1ccc2c(=O)cc(C(=O)N(Cc3ccc(C(C)(C)C)cc3)C3CCS(=O)(=O)C3)oc2c1 (stereo unspecified) | -23.7% | 1.7% | -3.1 | 5.2% | . | .
CC1CCCCN1C(=S)Nc1ccc2nc3n(c(=O)c2c1)CCCCC3 (stereo unspecified) | 22.8% | -11.7% | -104.0* | ? | -9.3% | -3.8%
Cc1ccc(NC(=S)N2CCC(c3nc4ccccc4s3)CC2)cc1C | . | 0.7% | -89.7* | 0.5% | -1.8% | 11.3%
COCC(=O)N1CCC2(CC1)CN(c1ccccc1)C2 | -3.2% | -13.8% | . | . | -20.6% | .
CCN(CC)CCCNC(=O)c1cc2cc(Cl)ccc2nc1N | . | . | -25.8 | . | . | .
COc1ccc(C2=NOC(COc3ccc4c(C)cc(=O)oc4c3)C2)c(OC)c1 (stereo unspecified) | 2.9% | -5.2% | -68.9* | -4.1% | 0.2% | -3.5%
CCCS(=O)(=O)Nc1cc(-c2cn3ccc(C)cc3n2)ccc1C | 26.6% | 0.3% | -13.8 | 20.7% | . | .
Cc1cc(Br)ccc1NC(=O)CNC(=O)Cn1ncc(Cl)c(Cl)c1=O | 6.31µM* | 6.1% | -100.9* | 1.41µM* | -4.0% | -6.2%
Cc1ccc(-c2csc(N3CCC(C(N)=O)CC3)n2)cc1 | 44.1% | -8.2% | 87.6 | -3.4% | . | .
Cc1cccc(C(=O)Oc2csc(=S)n2C(=O)c2cccc(C)c2)c1 | 9.2% | 28.2µM* | -12.4 | -20.7% | 10.8% | -15.6%
Cc1cccc(-n2nnnc2SCC(=O)Nc2ccc(N3CCN(C)CC3)cc2)c1 | 26.4% | -3.0% | -65.7* | 5.5% | 5.0% | -6.8%
CN(C)c1ccc(C=c2c3cc(O)ccc3n3c2cc(-c2ccccc2)[n+]3C)cc1 | -21.4% | -17.4% | -101.4* | . | . | -11.2%
COc1ccc(C2CC3(CC(C)(C)NC(SC)=N3)Oc3cc(O)cc(C)c32)cc1 (stereo unspecified) | -25.1% | 4.3% | -76.2* | -8.2% | -4.5% | 12.1%
O=C1C(CSCc2ccccc2)NC(=S)N1c1ccccc1 (stereo unspecified) | 28.2µM* | 12.3% | 34.1 | -11.8% | 2.8% | -8.4%
COc1ccc(S(=O)(=O)Nc2ccc(Cc3ccncc3)cc2)cc1OC | -16.9% | 3.2% | -65.4* | -4.9% | -3.3% | -4.4%
Cc1cccc(NC(=O)CN2C(=O)S/C(=C\c3cc(C)n(C)c3C)C2=O)c1 | -19.0% | -0.2% | -62.5* | ? | -27.1% | .
CC(C)=CCC/C(C)=C/CO/N=C1/C[C@@H](O)[C@@H](O)[C@@H]2[C@@H]3C(=O)N([C@@H](C)c4ccccc4)C(=O)[C@H]3CC[C@@H]12 | . | . | . | . | -3.0%[12.9 µM] | .
O=C(c1ccccc1)c1ccc(Oc2ccc([N+](=O)[O-])cc2[N+](=O)[O-])cc1 | ? | 0.6% | -2.2 | . | . | -4.5%

Source: PubChem BioAssay (National Center for Advancing Translational Sciences (NCATS))
